Measured values from PubChem BioAssay AID1463 (National Center for Advancing Translational Sciences (NCATS), 2008).
Screen size: about 280,000 compounds; about 2,600 (0.93%) were called active. Inconclusive results (about 8%) are left out. The list comes from a sample in which actives are over-represented; it also holds similar structures and randomly drawn compounds. A number with no mark means an inactive call. The call rests on the fitted dose curve; in most records, active means well fitted curve in the direction sought with a large enough effect; inconclusive means small, poorly fitted or top-dose-only effect; inactive means flat fitted curve, though single readings scatter.

Test: Counterscreen qHTS for Inhibitors of Tau Fibril Formation, Fluorescence Polarization; further: nearly all actives have a fitted effect of over 55% in size
Details: tau K18 P301L Alexa594 fluorescence, heparin fibrillization; series mostly up to 57.7 µM; activity change, negative = decrease: at the top concentration
Procedure, shortened: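 Human tau K18 P301L (15 uM unlabeled, 0.24 uM Alexa 594-labeled) in 100 mM sodium acetate pH 7 with 20 uM heparin, 6 hr at 37 C. ThT 30 uM added, 1 hr ambient; Alexa 594 FP and total fluorescence read at 555/632 nm.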
On the % scale 0 is the no-effect control and ±100 the full control effect; potency means the concentration at half of the fitted maximal effect; tags describe the fitted curve by direction and shape or compound fluorescence and quenching.

Structure (SMILES)	activity change, negative = decrease [%]	Potency
CCN1CCN(CCCNC(=O)c2cnn(-c3ccc(C)cc3C)c2C2CCN(C(=O)OC(C)(C)C)CC2)CC1	-19.1	
CC(NC(=O)c1cc(Sc2ccc(F)cc2F)nc2ccccc12)c1ccccc1 (stereo not given)	-10.4	
CCn1cc(NC(=O)Nc2ccc(OC)c(OC)c2)c(C(N)=O)n1	-7.73	
Cc1nc(NC(=O)CN(C)S(=O)(=O)c2ccc(Cl)cc2)sc1C	-18	
NC(=S)N/N=C/c1ccc([N+](=O)[O-])cc1	-0.488	
CCOC(=O)Cn1c(=O)n(C2CCCCC2)c2nc(-c3cccc(OC)c3)nc(C(N)=O)c21	-8.8	
CCOc1cccc(CNC(=O)c2ccc(N3CCCC3)c(NC(=O)Nc3ccccc3CC)c2)c1	6.88	
COc1ccc(Cl)cc1N(C)C(=O)c1cc2c(=O)oc3ccc(C)cc3c2s1	-17	
O=C(CN1C(=O)COc2ccc(S(=O)(=O)N3CCOCC3)cc21)N1CCN(c2cccc(Cl)c2)CC1	-9.08	
Cc1nc(N2CCC(C)CC2)c2c(C)c(C(=O)Nc3cc(F)ccc3C)sc2n1	-5.83	
O=C(CSCc1cnn(-c2ccccc2)c1-n1cccc1)NCc1ccccc1Br	-5.24	
COc1ccc(N2CCN(c3ccc([N+](=O)[O-])cc3Cl)CC2)cc1	-9.58	
CCC(=O)Nc1c(C(=O)N2CCN(c3ccc(F)cc3)CC2)oc2ccccc12	-15	
COc1ccc(S(=O)(=O)NC(C)C(=O)Nc2cccc([N+](=O)[O-])c2)cc1 (stereo not given)	-2.56	
CC1=C(C(=O)OCC(C)C)C(c2ccc(OCc3ccccc3)cc2)N2C(=O)CCSC2=N1 (stereo not given)	-27.6	
CCc1ccc(NC(=O)C2CCCN2S(=O)(=O)c2ccc3nc(-c4ccccc4)[nH]c3c2)cc1 (stereo not given)		25.1 µM [quencher] (active)
CN(c1ccc(OCC(=O)NC2=NCCS2)cc1)S(=O)(=O)c1ccc(F)cc1	-15	
CSc1nc(-c2ccccc2)nc(C(Cl)Cl)n1	-7.66	
CC(=O)Nc1cccc(/C(C)=N/NC(=O)c2ccccc2Cl)c1	-8.65	
CN(C)c1ccc(C(CNC(=O)c2ccc(F)cc2)c2c[nH]c3ccccc23)cc1 (stereo not given)		25.1 µM [quencher] (active)
CCN1CCN(C(=O)c2cc3cc4ccc(OC)cc4nc3s2)CC1	-7.15	
Cn1nnc2c(N3CCN(c4ccccc4)CC3)ncnc21	-2.02	
CC(CCCc1ccccc1)NC(=O)c1nn(-c2ccc(Cl)cc2)nc1CO (stereo not given)	-11.8	

Structure (SMILES)	activity change, negative = decrease [%]	Potency
c1ccc(Nc2n[nH]nc2-c2ccccc2)cc1	-12.4	
COc1ccccc1Nc1c2c(nc3ccc(NC(=O)/C=C/c4cc(OC)c(OC)c(OC)c4)cc13)CCCC2		10 µM [quencher] (active)
Cc1ccc(/C=C(\C#N)C(=O)Nc2cc(C)ccc2C)cc1	-9.9	
Cc1ccccc1CNC(=O)c1cccc(NC(=O)c2nsc3ccccc23)c1	-28.9	
Nc1cccc(-c2cc(-c3ccccc3)nc(-c3cccc(N)c3)n2)c1		2.51 µM [quencher] (active)
COc1ccc(CCNC(=O)c2ccc(-n3c(C)cc4c3CCCC4)cc2)cc1OC	-19	
Oc1ccc(/C=N/NC2=NCCCCC2)c(O)c1	-10.3	
COc1cccc(C(=O)Nc2ccc3nc4n(c(=O)c3c2)CCCCC4)c1		inactive
CCn1cc2nc(SCc3cccc(F)c3)n(CCc3ccccc3)c(=O)c2n1	-19.5	
Cc1ccc(Oc2cc(NC(=O)CCCn3nc(C)c([N+](=O)[O-])c3C)cc([N+](=O)[O-])c2)cc1		4.47 µM [quencher] (active)
COc1ccccc1CSc1ncc(-c2ccc([N+](=O)[O-])cc2)[nH]1		28.2 µM [quencher] (active)
CSc1ccccc1-c1nnc(NC(=O)c2ccc3c(c2)OCCO3)o1	-1.25	
COc1ccc(-c2csc(Nc3ccc(O)cc3)n2)cc1		11.2 µM [quencher] (active)
CCOC(=O)/C(=N\Nc1ccccc1[N+](=O)[O-])c1csc(Nc2ccccc2)n1		7.08 µM [quencher] (active)
CCS(=O)(=O)N1CCc2cc(C(=O)N3CCN(c4ccccc4OC)CC3)ccc21	-8.44	
O=C(N/N=C/c1ccccn1)c1cccnc1	-19.2	
CCOC(=O)c1[nH]c(C)c(CCC(=O)N2CCN(c3ccccc3)CC2)c1C	0.33	
COCCNc1ccnc(-c2cccc(NS(C)(=O)=O)c2)n1	-11.8	
CCOC(=O)c1ccc(NC(=O)c2c(NCc3cccc(OC)c3)sc3c2CCC3)cc1	-12.9	
CCc1ccccc1NS(=O)(=O)c1ccc2nc(-c3ccccc3)[nH]c2c1	-6.34	
COc1cccc(/C=N/Nc2cc(C)nc(-c3ccccc3O)n2)c1O		8.91 µM [quencher] (active)
CCOC(=O)c1c(S(=O)(=O)NCC(=O)Nc2ccc(Cl)c(C(F)(F)F)c2)c(C)n(C)c1C	-29.9	
